Measured values reported in PubChem BioAssay (EPA / NIEHS).
Inconclusive results are not listed. Some compounds were tested as several samples or in several runs, with calls that do not always agree. Calls of active or inactive are those of the source. Rule for the calls, unless noted: active = hit-call score of the fitted dose curve at least 0.9, where 1 is the maximum; inconclusive = response in the unintended direction; inactive = score below 0.9.

Tests used:
[1] = target: Retinoic acid receptor alpha (Homo sapiens) (UniProt P10276); assay: ATG_DR5_RAR_CIS: Attagene CIS-FACTORIAL HepG2 Assay for human Retinoic Acid Receptor Alpha (RARE), DR5 submotif (AID 2282934; active = hit-call score of the fitted dose curve at least 0.9, where 1 is the maximum; inactive = score below 0.9); details: HepG2 Attagene cis-factorial RARE DR5 reporter, mRNA; actives raise or lower the signal
Sequence of Retinoic acid receptor alpha (Homo sapiens) (P10276 whole entry, looked up): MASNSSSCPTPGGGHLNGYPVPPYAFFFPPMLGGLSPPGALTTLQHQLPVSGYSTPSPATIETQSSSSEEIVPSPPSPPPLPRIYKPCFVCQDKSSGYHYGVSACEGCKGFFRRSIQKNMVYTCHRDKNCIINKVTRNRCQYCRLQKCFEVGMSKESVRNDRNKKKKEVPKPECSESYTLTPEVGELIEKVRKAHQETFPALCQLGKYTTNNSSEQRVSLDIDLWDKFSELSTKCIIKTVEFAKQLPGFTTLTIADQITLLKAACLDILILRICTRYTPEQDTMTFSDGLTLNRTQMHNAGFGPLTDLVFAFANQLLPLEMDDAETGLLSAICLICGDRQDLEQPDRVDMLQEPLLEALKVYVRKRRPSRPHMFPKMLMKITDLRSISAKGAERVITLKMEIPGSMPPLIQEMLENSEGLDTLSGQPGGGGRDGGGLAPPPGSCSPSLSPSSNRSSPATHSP
Procedure, shortened: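 HepG2, transient cis-reporter transfection, 24 h exposure. mRNA readout: RT-PCR, FAM label, HpaI cut, capillary electrophoresis. DMSO baseline, gain/loss fitting.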

[2] = ATG_PPRE_CIS: Attagene CIS-FACTORIAL HepG2 Assay for human Peroxisome Proliferator-activated Response Element (PPRE) (AID 2282958; active = hit-call score of the fitted dose curve at least 0.9, where 1 is the maximum; inactive = score below 0.9); details: HepG2 PPRE cis-element reporter, Attagene transcription factor profiling; actives raise or lower the signal
Procedure, shortened: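 HepG2, transient MRTU transfection (cis promoter elements, endogenous TFs). 24 h dosing. RNA → oligo(dT) RT → PCR → 6-FAM primer extension → HpaI digest → CE. Bidirectional fit vs DMSO.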

[3] = ATG_GAL4_TRANS: Attagene TRANS-FACTORIAL HepG2 Assay for GAL4 (Internal Marker) (AID 2282976); details: HepG2 Attagene TRANS GAL4 internal marker reporter
Procedure, shortened: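 Liver HepG2 line bearing multiplexed GAL4-UAS reporter constructs; 24 h chemical treatment. Transcripts were quantified as fluorescent fragments on capillary electrophoresis after RT-PCR and HpaI cut, with activity fitted upward from DMSO.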

[4] = target: Glucocorticoid receptor (Homo sapiens) (UniProt P04150); assay: ATG_GR_TRANS: Attagene TRANS-FACTORIAL HepG2 Assay for human Glucocorticoid Receptor (GR) (AID 2282978); details: HepG2 Attagene TRANS GR reporter, mRNA transcription;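 note: activators score as hits since higher reporter transcript over DMSO is fitted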
Procedure, shortened: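 Fluorescent capillary-electrophoresis quantitation of reporter mRNA is the readout, taken 24 h after dosing human HepG2 cells carrying transiently transfected GAL4-UAS reporter units activated by chimeric NR-GAL4 fusions; activity scored as induction over DMSO.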

[5] = target: Oxysterols receptor LXR-alpha (Homo sapiens) (UniProt Q13133); assay: ATG_LXRa_TRANS: Attagene TRANS-FACTORIAL HepG2 Assay for human Liver X Receptor alpha (LXRa) (AID 2282980); details: HepG2 Attagene TRANS reporter, LXRa transactivation
Sequence of Oxysterols receptor LXR-alpha (Homo sapiens) (Q13133 whole entry, looked up, the tested form may be a part): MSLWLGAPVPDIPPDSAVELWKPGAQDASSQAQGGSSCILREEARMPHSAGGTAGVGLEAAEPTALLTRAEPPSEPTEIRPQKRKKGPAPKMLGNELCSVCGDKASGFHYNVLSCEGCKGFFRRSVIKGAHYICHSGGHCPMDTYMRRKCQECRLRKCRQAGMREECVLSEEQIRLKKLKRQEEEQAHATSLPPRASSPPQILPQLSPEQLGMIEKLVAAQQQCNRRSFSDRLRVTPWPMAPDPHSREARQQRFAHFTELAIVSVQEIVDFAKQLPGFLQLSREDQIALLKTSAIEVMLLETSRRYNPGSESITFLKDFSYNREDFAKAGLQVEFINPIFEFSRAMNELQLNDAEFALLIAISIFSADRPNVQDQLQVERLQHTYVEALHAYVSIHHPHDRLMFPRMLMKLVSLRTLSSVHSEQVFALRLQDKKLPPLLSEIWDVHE
Procedure, shortened: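 In this multiplexed TRANS system, compounds act on HepG2 cells carrying GAL4-UAS reporter units and a receptor-GAL4 fusion for 24 h. Induced reporter RNA is amplified, fluorescently labelled and sized by capillary electrophoresis, with DMSO as baseline.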

[6] = target: Oxysterols receptor LXR-beta (Homo sapiens) (UniProt P55055); assay: ATG_LXRb_TRANS: Attagene TRANS-FACTORIAL HepG2 Assay for human Liver X Receptor beta (LXRb) (AID 2282981); details: HepG2 Attagene TRANS GAL4-LXRb reporter, mRNA
Sequence of Oxysterols receptor LXR-beta (Homo sapiens) (P55055 whole entry, looked up, the tested form may be a part): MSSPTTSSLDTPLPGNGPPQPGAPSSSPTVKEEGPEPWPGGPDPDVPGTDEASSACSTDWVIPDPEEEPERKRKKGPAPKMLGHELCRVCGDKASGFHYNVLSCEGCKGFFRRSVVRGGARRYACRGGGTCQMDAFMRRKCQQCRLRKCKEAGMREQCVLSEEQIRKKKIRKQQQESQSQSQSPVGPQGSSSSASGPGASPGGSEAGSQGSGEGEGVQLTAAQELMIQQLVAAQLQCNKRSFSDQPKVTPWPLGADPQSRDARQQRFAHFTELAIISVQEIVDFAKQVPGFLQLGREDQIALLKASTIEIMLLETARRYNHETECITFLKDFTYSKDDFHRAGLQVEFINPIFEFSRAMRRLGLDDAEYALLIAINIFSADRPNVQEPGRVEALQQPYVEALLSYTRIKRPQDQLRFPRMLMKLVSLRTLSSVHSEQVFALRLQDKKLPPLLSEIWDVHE
Procedure, shortened: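 Transient transfection HepG2 (multiplexed RTUs, GAL4-UAS); NR-Gal4 chimera; 24 h exposure; RNA → RT-PCR → 6-FAM primer extension → HpaI → CE; increase vs DMSO.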

[7] = ACEA_ER_AUC_viability: ACEA Biosciences xCELLigence Real-Time Cell Analysis on Estrogen Receptor Agonism for Viability (AID 2283782);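 note: continuous compound exposure with impedance area under curve over 80 h; hit means loss of impedance signal meaning reduced cell growth or viability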
Procedure, shortened: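 T-47D; phenol red-free RPMI1640 + 10% CS-FBS; 8 conc., 1:4 serial, max 100 uM final, ≤0.5% DMSO; n = 2; continuous exposure; impedance monitored to 80 h post-dose; AUC vs DMSO.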

[8] = TOX21_p53_BLA_p3_viability: Viability Assessment in the Tox21 HCT-116 p53 Agonism Beta-lactamase Assay, Phase 3 (AID 2283593);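 note: cells exposed to compound for 16 h before reading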
Procedure, shortened: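 Cellular ATP was quantified by CellTiter-Glo luminescence, read after 30 min at room temperature. Beforehand, HCT116 cells (4000/well) received compound 5 h post-seeding, 217-fold diluted from DMSO, then incubated 16 h at 37C.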

[9] = TOX21_p53_BLA_p4_viability: Viability Assessment in the Tox21 HCT-116 p53 Agonism Beta-lactamase Assay, Phase 4 (AID 2283597);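 note: hits lower the luminescence signal meaning cytotoxicity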
Procedure, shortened: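 Luminescent ATP readout (CellTiter-Glo, 30 min, room temperature) in the same wells as the p53 bla ratio. HCT116 cells were treated for 16 h at 37C with DMSO-dissolved compounds.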

[10] = TOX21_p53_BLA_p5_viability: Viability Assessment in the Tox21 HCT-116 p53 Agonism Beta-lactamase Assay, Phase 5 (AID 2283600)
Procedure, shortened: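 Seeded cells (4000/well) settle 5 h before compound addition. Plates then incubate 16 h at 37C, receive FRET substrate for 2 h, and finally CellTiter-Glo, with luminescence measured after a 30 min room-temperature incubation.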

[11] = target: human Peroxisome Proliferator-activated Receptor alpha (PPARa), PPARA (gene 5465) (UniProt Q07869); assay: ATG_PPARa_TRANS: Attagene TRANS-FACTORIAL HepG2 Assay for human Peroxisome Proliferator-activated Receptor alpha (PPARa) (AID 2283001)
Sequence of human Peroxisome Proliferator-activated Receptor alpha (PPARa), PPARA (gene 5465) (Q07869 whole entry, looked up, the tested form may be a part): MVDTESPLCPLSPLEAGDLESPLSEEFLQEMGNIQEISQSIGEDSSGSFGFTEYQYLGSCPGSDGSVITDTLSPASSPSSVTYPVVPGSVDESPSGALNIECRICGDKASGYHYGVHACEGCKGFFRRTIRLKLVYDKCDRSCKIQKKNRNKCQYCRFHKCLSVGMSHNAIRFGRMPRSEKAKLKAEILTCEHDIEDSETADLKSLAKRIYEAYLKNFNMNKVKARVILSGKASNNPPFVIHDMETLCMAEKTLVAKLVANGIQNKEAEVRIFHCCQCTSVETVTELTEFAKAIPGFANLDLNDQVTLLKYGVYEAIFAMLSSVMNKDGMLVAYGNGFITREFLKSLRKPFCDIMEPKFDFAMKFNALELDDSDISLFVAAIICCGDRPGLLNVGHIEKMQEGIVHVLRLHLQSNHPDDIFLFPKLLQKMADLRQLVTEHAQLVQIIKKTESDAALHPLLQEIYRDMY
Procedure, shortened: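 Read-out is fluorescence of reporter cDNA fragments resolved by capillary electrophoresis after RT-PCR. Human HepG2 liver cells carried transfected PPARa-Gal4 chimera and GAL4-UAS reporter units, treated 24 h; activity scored as increase over DMSO.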

[12] = target: human RAR-related Orphan Receptor beta (RORb), RORB (gene 6096) (UniProt Q92753); assay: ATG_RORb_TRANS: Attagene TRANS-FACTORIAL HepG2 Assay for human RAR-related Orphan Receptor beta (RORb) (AID 2283010)
Sequence of human RAR-related Orphan Receptor beta (RORb), RORB (gene 6096) (Q92753 whole entry, looked up, the tested form may be a part): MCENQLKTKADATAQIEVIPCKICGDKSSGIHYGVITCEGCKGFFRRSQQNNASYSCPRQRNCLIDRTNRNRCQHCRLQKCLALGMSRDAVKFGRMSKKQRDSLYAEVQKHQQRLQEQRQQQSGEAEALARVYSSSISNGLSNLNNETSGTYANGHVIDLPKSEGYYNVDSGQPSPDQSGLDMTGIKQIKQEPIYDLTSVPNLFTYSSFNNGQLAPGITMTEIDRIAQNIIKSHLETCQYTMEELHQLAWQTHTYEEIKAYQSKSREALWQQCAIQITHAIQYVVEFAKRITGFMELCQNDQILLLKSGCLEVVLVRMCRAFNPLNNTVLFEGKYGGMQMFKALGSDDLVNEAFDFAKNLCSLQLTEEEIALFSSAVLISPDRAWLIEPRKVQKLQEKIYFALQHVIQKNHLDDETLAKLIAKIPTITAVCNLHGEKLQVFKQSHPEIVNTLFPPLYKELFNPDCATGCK
Procedure, shortened: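 HepG2 cells transiently transfected with GAL4-UAS reporter units expressing chimeric NR-Gal4 protein; reporter mRNA measured 24 h after dosing by RT-PCR, 6-FAM labelling and capillary electrophoresis. Gain-of-signal fitted relative to DMSO baseline.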

[13] = target: human RAR-related Orphan Receptor gamma (RORg), RORC (gene 6097) (UniProt P51449); assay: ATG_RORg_TRANS: Attagene TRANS-FACTORIAL HepG2 Assay for human RAR-related Orphan Receptor gamma (RORg) (AID 2283011)
Sequence of human RAR-related Orphan Receptor gamma (RORg), RORC (gene 6097) (P51449 whole entry, looked up, the tested form may be a part): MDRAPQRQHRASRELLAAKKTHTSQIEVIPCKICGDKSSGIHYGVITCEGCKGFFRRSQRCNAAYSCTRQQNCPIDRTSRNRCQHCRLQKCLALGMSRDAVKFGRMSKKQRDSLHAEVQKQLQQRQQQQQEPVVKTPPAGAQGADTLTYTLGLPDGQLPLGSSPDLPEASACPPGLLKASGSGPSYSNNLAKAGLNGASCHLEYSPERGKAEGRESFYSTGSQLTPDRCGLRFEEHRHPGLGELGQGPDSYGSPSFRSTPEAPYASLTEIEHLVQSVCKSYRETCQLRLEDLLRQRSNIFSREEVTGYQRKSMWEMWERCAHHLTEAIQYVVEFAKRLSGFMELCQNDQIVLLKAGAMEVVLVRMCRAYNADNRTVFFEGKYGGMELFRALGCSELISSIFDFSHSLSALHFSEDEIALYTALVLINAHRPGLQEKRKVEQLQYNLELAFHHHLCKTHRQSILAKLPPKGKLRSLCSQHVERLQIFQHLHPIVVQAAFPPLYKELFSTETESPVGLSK
Procedure, shortened: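 Chimeric RORg-Gal4 transactivation in transfected HepG2; 24 h exposure; RT-PCR/capillary electrophoresis readout of reporter mRNA, DMSO baseline.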

[14] = target: human Thyroid Receptor alpha (THRa1), THRA (gene 7067) (UniProt P10827); assay: ATG_THRa1_TRANS: Attagene TRANS-FACTORIAL HepG2 Assay for human Thyroid Receptor alpha (THRa1) (AID 2283014)
Sequence of human Thyroid Receptor alpha (THRa1), THRA (gene 7067) (P10827 whole entry, looked up, the tested form may be a part): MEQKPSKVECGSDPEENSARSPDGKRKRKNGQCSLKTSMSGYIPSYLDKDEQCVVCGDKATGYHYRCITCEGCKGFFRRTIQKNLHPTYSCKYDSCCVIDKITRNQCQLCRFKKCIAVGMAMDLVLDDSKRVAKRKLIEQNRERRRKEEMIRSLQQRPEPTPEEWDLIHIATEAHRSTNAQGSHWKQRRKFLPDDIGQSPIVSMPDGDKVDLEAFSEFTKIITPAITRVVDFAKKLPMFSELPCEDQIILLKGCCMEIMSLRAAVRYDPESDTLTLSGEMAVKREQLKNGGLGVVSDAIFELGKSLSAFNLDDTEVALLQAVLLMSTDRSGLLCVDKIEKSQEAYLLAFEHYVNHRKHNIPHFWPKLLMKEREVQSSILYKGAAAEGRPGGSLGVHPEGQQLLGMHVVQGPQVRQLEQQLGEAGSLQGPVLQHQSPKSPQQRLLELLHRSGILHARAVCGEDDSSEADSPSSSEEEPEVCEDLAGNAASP
Procedure, shortened: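 Measured here is mRNA from a GAL4-UAS reporter in transfected HepG2 cells carrying a Gal4-fused receptor, 24 h post-dose. DMSO served as negative control and baseline.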

[15] = target: Nuclear receptor subfamily 4 group A member 2 (Homo sapiens) (UniProt P43354); assay: ATG_NURR1_TRANS: Attagene TRANS-FACTORIAL HepG2 Assay for human Nuclear Receptor Related Protein 1 (NURR1) (AID 2282985); details: HepG2 Attagene TRANS reporter, mRNA readout
Procedure, shortened: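 Transient transfection of HepG2, human liver cells, with multiple GAL4-UAS reporter transcription units. Cells dosed 24 h, RNA isolated, reverse-transcribed, PCR-amplified, FAM-labelled, HpaI-digested, sized by capillary electrophoresis. DMSO served as negative control.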

[16] = target: Peroxisome proliferator-activated receptor gamma (Homo sapiens) (UniProt P37231); assay: ATG_PPARg_TRANS: Attagene TRANS-FACTORIAL HepG2 Assay for human Peroxisome Proliferator-activated Receptor-gamma (PPARg) (AID 2283007)
Sequence of Peroxisome proliferator-activated receptor gamma (Homo sapiens) (P37231 whole entry, looked up, the tested form may be a part): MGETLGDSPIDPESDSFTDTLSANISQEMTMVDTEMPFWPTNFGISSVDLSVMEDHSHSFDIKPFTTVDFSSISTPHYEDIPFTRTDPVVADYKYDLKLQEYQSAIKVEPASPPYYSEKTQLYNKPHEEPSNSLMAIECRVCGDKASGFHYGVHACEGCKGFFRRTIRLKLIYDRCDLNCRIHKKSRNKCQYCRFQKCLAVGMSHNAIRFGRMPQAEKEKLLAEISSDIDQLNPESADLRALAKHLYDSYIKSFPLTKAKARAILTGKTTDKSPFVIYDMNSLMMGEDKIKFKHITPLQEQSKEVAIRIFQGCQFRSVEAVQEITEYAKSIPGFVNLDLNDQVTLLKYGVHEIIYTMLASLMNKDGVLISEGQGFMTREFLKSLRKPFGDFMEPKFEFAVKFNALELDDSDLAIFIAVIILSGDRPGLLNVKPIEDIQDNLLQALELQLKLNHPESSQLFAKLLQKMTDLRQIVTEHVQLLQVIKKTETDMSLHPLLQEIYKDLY
Procedure, shortened: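 Transient transfection of HepG2 with GAL4-UAS-driven reporter units; chemical dosing 24 h; total RNA → oligo(dT) RT → PCR with reporter primers → 6-FAM primer extension → HpaI digest 2 h 37 C → capillary electrophoresis. Positive direction vs DMSO.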

[17] = CCTE_Harrill_HTTr_Viability_MCF7: CCTE's 6-hour Cell Viability Assessment for the High-Throughput Transcriptomics (HTTr) Platform, in MCF-7 cells cultured in DMEM + 10% fetal bovine serum, Harrill Lab (AID 2284010; active = hit-call score of the fitted dose curve at least 0.9, where 1 is the maximum; inactive = score below 0.9)
Procedure, shortened: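 MCF-7 cells in DMEM + 10% FBS, 384-well, exposed 6 h to an eight-point dilution series. Membrane integrity scored by high-content imaging of propidium iodide exclusion; bidirectional fit versus DMSO.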

[18] = CCTE_Harrill_HTTr_Apoptosis_MCF7: CCTE's 6-hour Apoptosis Assessment for the High-Throughput Transcriptomics (HTTr) Platform, in MCF-7 cells cultured in DMEM + 10% fetal bovine serum, Harrill Lab (AID 2284011; active = hit-call score of the fitted dose curve at least 0.9, where 1 is the maximum; inactive = score below 0.9)
Procedure, shortened: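 Apoptosis in MCF-7 cells grown in DMEM with 10% fetal bovine serum was scored after a six hour exposure by high content imaging of caspase-3/7 activation (CellEvent Caspase 3/7 Green), with DMSO serving as negative control and baseline.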

[19] = target: Bile acid receptor (Homo sapiens) (UniProt Q96RI1); assay: ATG_IR1_CIS: Attagene CIS-FACTORIAL HepG2 Assay for human Nuclear Receptor Subfamily 1 Group H Member 4 (NR1H4), IR1 submotif (AID 2282946; active = hit-call score of the fitted dose curve at least 0.9, where 1 is the maximum; inactive = score below 0.9); details: IR1 reporter transcription, actives raise or lower the signal
Sequence of Bile acid receptor (Homo sapiens) (Q96RI1 whole entry, looked up, the tested form may be a part): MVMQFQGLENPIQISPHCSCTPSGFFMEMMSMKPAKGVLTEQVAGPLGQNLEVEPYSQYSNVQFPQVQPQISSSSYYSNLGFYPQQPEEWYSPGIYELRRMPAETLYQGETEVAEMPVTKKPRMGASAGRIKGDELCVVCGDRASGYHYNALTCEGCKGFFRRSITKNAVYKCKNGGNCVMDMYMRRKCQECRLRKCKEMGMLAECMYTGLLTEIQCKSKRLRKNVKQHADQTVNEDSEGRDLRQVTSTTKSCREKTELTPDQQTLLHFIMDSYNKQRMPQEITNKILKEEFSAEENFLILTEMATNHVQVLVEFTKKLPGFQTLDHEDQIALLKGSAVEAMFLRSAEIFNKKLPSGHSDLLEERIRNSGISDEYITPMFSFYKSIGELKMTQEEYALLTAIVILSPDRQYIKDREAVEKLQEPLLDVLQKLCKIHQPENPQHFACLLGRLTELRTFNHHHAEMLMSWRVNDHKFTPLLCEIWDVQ
Procedure, shortened: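 Cells (human HepG2) carry transiently transfected cis-promoter reporter transcription units. Compounds are incubated 24 h, total RNA is reverse-transcribed and amplified, and labelled fragments are resolved by capillary electrophoresis. Curves use DMSO as baseline.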

[20] = target: Nuclear receptor subfamily 1 group I member 3 (Homo sapiens) (UniProt Q14994); assay: ATG_CAR_TRANS: Attagene TRANS-FACTORIAL HepG2 Assay for human Constitutive Androstane Receptor (CAR) (AID 2282969); details: HepG2 Attagene TRANS-FACTORIAL CAR reporter;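 note: activators raise reporter mRNA above DMSO so AC50 marks induction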
Sequence of Nuclear receptor subfamily 1 group I member 3 (Homo sapiens) (Q14994 whole entry, looked up, the tested form may be a part): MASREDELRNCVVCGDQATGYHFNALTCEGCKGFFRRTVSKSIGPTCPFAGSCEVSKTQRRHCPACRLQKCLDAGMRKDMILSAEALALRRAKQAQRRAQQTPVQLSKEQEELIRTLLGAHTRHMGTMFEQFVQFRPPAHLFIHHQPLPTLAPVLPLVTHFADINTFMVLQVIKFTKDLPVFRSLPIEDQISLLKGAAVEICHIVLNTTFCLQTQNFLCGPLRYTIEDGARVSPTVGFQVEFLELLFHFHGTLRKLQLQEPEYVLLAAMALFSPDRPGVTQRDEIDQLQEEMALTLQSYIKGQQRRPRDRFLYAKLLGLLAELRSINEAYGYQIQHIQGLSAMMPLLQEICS
Procedure, shortened: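 Readout is reporter mRNA induction, quantified by fluorescent primer extension and capillary electrophoresis after RT-PCR. Cells were HepG2 transiently carrying chimeric NR-Gal4 constructs with GAL4-UAS reporters, treated for 24 h; activity scored upward from DMSO.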

Measured: AC50

CCCCCCCC#N
inactive: [1] | [2] | [3] | [4] | [5] | [6] | [7]

CCCN[C@H]1CCc2nc(N)sc2C1
inactive: [5] | [6] | [8] | [9] | [10]

CC(=O)CCc1ccccc1
inactive: [1] | [3] | [6] | [11] | [12] | [13] | [8] | [9] | [10]

Cc1ccccc1S(=O)(=O)O
inactive: [1] | [11] | [12] | [8] | [9] | [10]

CC1=NN(c2cc(Cl)c(S(=O)(=O)O)cc2Cl)C(=O)C1N=Nc1ccc(S(=O)(=O)O)cc1 (configuration not stated)
inactive: [3] | [5] | [6] | [12] | [14] | [9] | [10]

CN(C)CCCN1c2ccccc2CCc2ccc(Cl)cc21
active: [9] 73.9 µM | [10] 77.1 µM | [17] 66.7 µM | [18] 45.5 µM
inactive: [3] | [4] | [15] | [11] | [16] | [9] | [10]

C=CC(C)(CCC=C(C)C)OC(=O)c1ccccc1 (configuration not stated)
active: [7] 72.6 µM
inactive: [1] | [19] | [4] | [11] | [8] | [10]

CCCCCCCCCCC1CO1 (configuration not stated)
active: [7] 32.9 µM
inactive: [2] | [3] | [15] | [11] | [16] | [14]

CO[Si](CCCNCCN)(OC)OC
inactive: [1] | [2] | [6] | [11] | [12] | [13] | [14] | [7]

COC(=O)[C@]1(C)CCC[C@@]2(C)[C@H]1CC=C1C=C(C(C)C)CC[C@@H]12
inactive: [1] | [20] | [5] | [6] | [8] | [9]
active: [19] 6.77 µM | [7] 73.3 µM

C1=CCC=C1
inactive: [3] | [11]

Clc1ccccn1
inactive: [1] | [19] | [3] | [13] | [8] | [10] | [7] | [17] | [18]

CCCCCCC1CCC(=O)O1 (configuration not stated)
inactive: [1] | [2] | [3] | [5] | [6] | [15] | [11] | [16] | [7]

CN(C)c1ccc(C(c2ccccc2)c2ccc(N(C)C)cc2)cc1
inactive: [20] | [3] | [6] | [15] | [14] | [8] | [9] | [10]
active: [7] 75.8 µM

CC/C=C\CC1=C(C)CCC1=O
active: [16] 23.9 µM | [7] 92.5 µM
inactive: [20] | [5] | [6] | [11] | [8] | [10]

OCCN(CCO)c1cccc(Cl)c1
inactive: [2] | [20] | [3] | [16]

CC1=C(CC=O)C(C)(C)CCC1
inactive: [5] | [6] | [16] | [12] | [10]
active: [7] 64.2 µM
